PubChem BioAssay AID504523 (Broad Institute, 2011)
Several values for one entry are separate records, joined by “and”; a condition that tells them apart may be missing. Equal entries are not always repeated. Screen size: about 340,000 compounds; about 490 (0.14%) were called active. No stated cut-off is given here; in the data, active means inhibition above about 12%; inconclusive means no clear call, values can overlap the other calls; inactive means below about 7.3%. Only a selection was taken, and actives are over-represented in it overall. Some compounds were tested as several samples or in several runs, with calls that do not always agree.

Target: Kelch-like ECH-associated protein 1 (Homo sapiens) (UniProt Q14145)
Test: disruptors of Keap1 binding to Nrf2 – biochemical, fluorescence polarization, single point, primary screen (AID 504523);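 further: human Keap1 Kelch domain with fluorescein labeled Nrf2 9mer peptide probe; 0% = neutral control wells and 100% = peptide positive control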
Conditions: Keap1 Kelch-Nrf2 peptide fluorescence polarization, 1536-well; at 9.4 µM; stronger effect = higher value

Sequence of Kelch-like ECH-associated protein 1 (Homo sapiens) (Q14145 whole entry, looked up, the tested form may be a part): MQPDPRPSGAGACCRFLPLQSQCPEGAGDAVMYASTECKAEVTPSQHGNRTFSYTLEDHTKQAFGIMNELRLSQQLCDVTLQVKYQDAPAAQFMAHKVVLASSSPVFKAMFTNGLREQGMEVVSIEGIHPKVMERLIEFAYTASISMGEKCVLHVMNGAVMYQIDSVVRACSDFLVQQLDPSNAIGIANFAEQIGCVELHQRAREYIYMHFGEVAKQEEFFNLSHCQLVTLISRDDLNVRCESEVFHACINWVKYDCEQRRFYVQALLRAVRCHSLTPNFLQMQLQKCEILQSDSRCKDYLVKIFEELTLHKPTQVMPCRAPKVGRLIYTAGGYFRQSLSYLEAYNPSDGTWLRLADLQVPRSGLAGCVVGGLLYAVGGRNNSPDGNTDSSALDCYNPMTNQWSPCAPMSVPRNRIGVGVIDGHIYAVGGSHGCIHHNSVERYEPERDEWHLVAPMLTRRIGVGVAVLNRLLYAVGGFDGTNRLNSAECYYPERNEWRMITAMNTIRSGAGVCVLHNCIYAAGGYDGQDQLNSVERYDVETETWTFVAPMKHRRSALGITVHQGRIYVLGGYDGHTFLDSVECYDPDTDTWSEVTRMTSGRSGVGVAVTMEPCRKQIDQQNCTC

Row | Structure (SMILES) | inhibition
1 | C=CCn1c(SCc2cccc(F)c2)nc2cc(C(=O)N3CCC(C(N)=O)CC3)ccc2c1=O | -4.14% (inactive)
2 | COc1ccc(C(C(=O)NC(C)(C)C)N(Cc2ccc(F)cc2)C(=O)CCC(=O)Nc2cc(C)on2)cc1 (stereo not drawn) | 6.66% (inactive)
3 | CC1(C)CC(=O)C(N=Nc2c(F)cccc2F)=C(O)C1 | 37.8% (active)
4 | CSCCC(NC(=O)COc1ccccc1)C(=O)N1CCN(c2cccc(C(F)(F)F)c2)CC1 (stereo not drawn) | 1.75% (inactive)
5 | CN(C)C(=S)N=c1ssc(=S)n1Cc1ccco1 | -0.0433% (inactive)
6 | Cc1cccc2cc3c(N)c(C(=O)N4CCCc5ccccc54)sc3nc12 | -5.05% (inactive)
7 | COc1ccc(CCn2c(NN=C3CCCC3)nc3c2c(=O)[nH]c(=O)n3C)cc1 | 1.25% (inactive)
8 | CC(C)(C)Nc1nc(-c2ccccn2)nc2ccccc12 | -3.56% (inactive)
9 | O=C(/C=C/c1cc2c(cc1Br)OCO2)NCc1ccc(Cl)cc1 | -0.718% (inactive)
10 | O=C(Nc1ccccn1)C1CCN(S(=O)(=O)c2ccccc2)CC1 | -4.55% (inactive)
11 | CC[C@H]1OC(=O)[C@H](C)[C@@H](O[C@H]2C[C@@](C)(OC)[C@@H](O)[C@H](C)O2)[C@H](C)[C@@H](O[C@@H]2O[C@H](C)C[C@H](N(C)C)[C@H]2O)[C@](C)(O)C[C@@H](C)[C@@H]2N[C@@H](COCCOC)O[C@H]([C@H]2C)[C@]1(C)O | 1.21% (inactive)
12 | CCN(CC)Cc1c(C(=O)N/N=C/c2cccc(OCc3ccc(F)cc3)c2)nnn1-c1nonc1N | 2.94% (inactive)
13 | COC(=O)c1sc(N)c(C(=O)OC)c1COC(=O)CNS(=O)(=O)c1ccc(C)cc1 | 2.32% (inactive)
14 | N#Cc1cccc(CSc2ncnc(N)n2)c1 | -4.01% (inactive)
15 | Cc1ccc(-n2c(CNc3ccc(F)cc3)nnc2SCC(=O)N2CCOCC2)cc1 | -5.07% (inactive)
16 | CN/C(=C\[N+](=O)[O-])NCCSCc1csc(CN(C)C)n1 | -2.6% (inactive)
17 | CCN1CCC(O)(/C=C/c2ccc(C)cc2)C(C(=O)/C=C/c2ccc(C)cc2)C1 (stereo not drawn) | -56.9% (inactive)
18 | O=C(O)CC(c1ccccc1)n1cnnn1 (stereo not drawn) | -4.84% (inactive)
19 | CSCC[C@H](NC(=O)CCCn1nnc2ccccc2c1=O)C(=O)O | -3.2% (inactive)
20 | CC(C)(C)N(Cc1ccccc1)C(=O)COC(=O)CCc1c[nH]c2ccccc12 | -5.52% (inactive)
21 | CCN1CC=C2C(C#N)=C(N)C(C#N)(C#N)[C@H](c3ccoc3)[C@H]2C1 | 26.5% (active)

Row | Structure (SMILES) | inhibition
22 | S=c1nc2ccccc2c2nc(-c3cccnc3)[nH]n12 | -0.541% (inactive)
23 | O=C(Nc1cccc(S(=O)(=O)N2CCOCC2)c1)C12CC3CC(CC(C3)C1)C2 | 1.77% (inactive)
24 | O=C(CNC(=O)c1ccc(Br)o1)NCC1CCCO1 (stereo not drawn) | 3.4% (inactive)
25 | O=C1CC(Cc2ccccc2)C(=O)N1c1ccc(Cl)cn1 (stereo not drawn) | -0.813% (inactive)
26 | C=CCOC(=O)N1CCC2CC1c1cc(-c3ccc(OC)cc3)ccc12 (stereo not drawn) | -0.448% (inactive)
27 | CCOC(=O)c1c(C)n(C)c2ccc(OC)c(NC(=O)CN3CCC4(CC3)OCCO4)c12 | -2.53% (inactive)
28 | CCCNc1c(N)c(=O)c1=O | -1.65% (inactive)
29 | CCN(CC)CCN1C(=O)C2C(C(=O)Nc3ccc(Br)cc3)C3C=CC2(O3)C1C(=O)NC1CCCCC1 (stereo not drawn) | -0.939% (inactive)
30 | CN(CCOc1ccc(CC2SC(=O)NC2=O)cc1)c1ccccn1 (stereo not drawn) | 44.6% (active) and -1.69% (inactive)
31 | O=C(Nc1ccccn1)C1CCN(S(=O)(=O)c2ccc3c(c2)OCCO3)CC1 | 24.3% (active)
32 | c1ccc2c(c1)OCCOCCOCCO2 | 1.51% (inactive)
33 | O=C1c2cccc3c([N+](=O)[O-])ccc(c23)C(=O)N1CC1CCCO1 (stereo not drawn) | -6.02% (inactive)
34 | CN(Cc1nc2ccccc2c(=O)[nH]1)Cc1cc(=O)oc2ccc3ccccc3c12 | -4.19% (inactive)
35 | COc1ccccc1NC(=O)CCN1CCN(c2ccc(Cl)cc2)CC1 | 2.69% (inactive)
36 | COC(=O)c1ccc(NC(=S)Nc2cccc(C)n2)cc1 | 1.2% (inactive)
37 | CCCC(=O)Nc1ccc(C(=O)NCCCn2ccnc2)cc1 | 6% (active)
38 | COC1=CC(=O)OC(C)(c2ccccc2)C1 (stereo not drawn) | 1.18% (inactive)
39 | CC(=O)Nc1ccc(S(=O)(=O)NNC(=O)CCc2ccccc2)cc1 | -9.19% (inactive)
40 | COc1ccc(/C=N/Nc2ncnc3sc4c(c23)CCCC4)cc1O | -9.16% (inactive)
41 | Cc1ccc(NC(=O)CSc2sc3c(O)cc(=O)[nH]c3c2C#N)cc1C | -7.74% (inactive)
42 | c1ccc(CN=C2Nc3ccccc3CS2)nc1 | -0.423% (inactive)

Row | Structure (SMILES) | inhibition
43 | CC(C)(C)OC(=O)C[C@@H]1C/C=C\C[C@@H](CC(=O)N[C@@H](CO)Cc2ccccc2)C(=O)N2CCC[C@H]2COC1=O | 5.12% (inactive)
44 | Cn1c(=O)c2c(SCC(=O)N3CCOCC3)nc(C3CC3)nc2n(C)c1=O | -7.01% (inactive)
45 | CC(C(=O)O)N1C(=O)c2cccc3cccc1c23 (stereo not drawn) | -0.759% (inactive)
46 | O=C(CCc1ccccc1)NNc1ccc(F)cc1 | 12.6% (active)
47 | Cc1ccc(S(=O)(=O)CCC(=O)OCC(=O)N(C)Cc2ccccc2)cc1 | -7.11% (inactive)
48 | COc1ccc(C2C(C#N)=C(N)Oc3cc(N)ccc32)cc1OC (stereo not drawn) | -3.33% (inactive)
49 | Cc1ccc2nc(NC(=O)C3CSC4(C)CCC(=O)N34)sc2c1 (stereo not drawn) | -0.772% (inactive)
50 | O=C1Nc2ccc([N+](=O)[O-])cc2C1=Nc1cccc(CO)c1 | 2.07% (inactive)
51 | O=C(CCc1ccccc1)NNC(=O)COc1ccc(Cl)cc1 | -4.48% (inactive)
52 | COc1cc(NC(=O)c2ccccc2NS(=O)(=O)c2ccc(Cl)s2)cc(OC)c1 | -7.91% (inactive)
53 | Oc1ccc(-c2nc3ccccc3nc2-c2ccc(O)cc2O)c(O)c1 | 5.29% (inactive)
54 | COc1ccccc1CCNC(=O)CN1C(=O)NC2(CCCC2)C1=O | -5.6% (inactive)
55 | Cc1cc(C)n(-c2nnc(N3CCN(c4ccccc4)CC3)nn2)n1 | -3.51% (inactive)
56 | CC(=O)NS(=O)(=O)c1ccc2c(c1)Cc1cc(S(=O)(=O)NC(C)=O)ccc1-2 | -4.15% (inactive)
57 | CC(O)c1ccc(OCCN(C)c2ccccn2)cc1 (stereo not drawn) | 2.21% (inactive)
58 | O=C(CSc1n[nH]c(-c2cccs2)n1)N1CCCCC1 | -2.81% (inactive)
59 | O=c1cnnc(Nc2ccccc2F)[nH]1 | -0.638% (inactive)
60 | COc1ccc(S(=O)(=O)N2C[C@H]3CON(C)[C@H]3C[C@H]2c2cccc(Br)c2)cc1 | -1.34% (inactive)
61 | CN(CC(=O)Nc1ccc(C(N)=O)cc1)S(=O)(=O)c1ccc2c(c1)OCCO2 | -4.93% (inactive)
62 | Cc1ccc(F)cc1NC(=O)N1CCCN(c2ccc(C(F)(F)F)cn2)CC1 | -5.94% (inactive)
63 | O=C1CC(Cc2ccc(Cl)cc2)C(=O)N1c1cc(Cl)ccn1 (stereo not drawn) | 40.7% (active)

Row | Structure (SMILES) | inhibition
64 | Cc1ccc(Nc2nc(CSc3nnc(-c4ccncc4)n3-c3ccccc3C)cs2)cc1 | -6.12% (inactive)
65 | COc1cccc(NC(=O)CN(C)C(C)C(=O)Nc2ccc(C#N)cc2)c1 (stereo not drawn) | 4.55% (inactive)
66 | Cc1nc2ccccc2n1C(=O)N1CCOCC1 | -5.92% (inactive)
67 | Nc1c(C(=O)O)cnn1-c1ccccc1 | 1.79% (inactive)
68 | COCCCNC(=O)C1CCC(CNS(=O)(=O)c2ccc(OC)cc2)CC1 (stereo not drawn) | 0.471% (inactive)
69 | COC(=O)c1ccc(COC(=O)c2c(C)nn(Cc3ccccc3Cl)c2Cl)o1 | 5.7% (inactive)
70 | CCS(=O)(=O)Nc1ccc(C(=O)NCCSc2ccccc2)cc1 | -1.14% (inactive)
71 | O=C(O)CC(CC(=O)N1CCOCC1)c1ccccc1 (stereo not drawn) | -1.3% (inactive)
72 | CCCc1nc(-c2cc3cc(C)ccc3[nH]c2=O)no1 | 0.406% (inactive)
73 | COc1ccccc1CNC(=O)C1Cc2ccccc2C(=O)O1 (stereo not drawn) | 0.554% (inactive)
74 | COc1ccccc1NC(=O)CSc1nnc(Cn2nnc(-c3ccccc3)n2)n1-c1ccccc1 | 0.652% (inactive)
75 | O=C1C(=O)N(CCN2CCOCC2)C(c2ccccn2)/C1=C(/O)c1ccc(Cl)cc1 (stereo not drawn) | -6.66% (inactive)
76 | COC(=O)c1ccc(-c2noc(CN(Cc3ccccn3)CC3CCCO3)n2)cc1 (stereo not drawn) | -1.93% (inactive)
77 | O=C(OCC(=O)N(CCc1ccccc1)Cc1ccccc1)c1ccccc1[N+](=O)[O-] | 1% (inactive)
78 | Cc1cccc(C2c3c(n(C)c(=O)n(C)c3=O)N=C3c4ccccc4C(=O)C32)c1 (stereo not drawn) | -0.0535% (inactive)
79 | CC(Sc1nnc(C2CC2)n1C1CC1)C(=O)Nc1ccc(C(N)=O)cc1 (stereo not drawn) | -1.4% (inactive)
80 | COc1cc(/C=N/N=C(\N)c2nonc2N)cc(OC)c1OC | 1.13% (inactive)
81 | CN1c2ccc([N+](=O)[O-])cc2C(C)(C)C12C=Cc1cc(C(=O)O)ccc1O2 (stereo not drawn) | 4.39% (inactive)
82 | O=S1(=O)CC/C(=N\Nc2ccc(F)cc2)c2ccsc21 | 3.88% (inactive)
83 | CCC1CCc2c(sc(NC(C)=O)c2C#N)C1 (stereo not drawn) | -1.96% (inactive)
